We go through five compounds from PubChem BioAssay (NCATS).

A number with no mark means an inactive call. Results filed as inconclusive are left out. Calls of active or inactive are those of the source. Calls follow the shape of the dose curve; as a rule, active = well fitted curve in the direction sought with a large enough effect; inconclusive = small, poorly fitted or top-dose-only effect, or another doubt; inactive = no such curve, though single readings can be large; an effect the other way counts as inactive or inconclusive.

Assay [1] is described as follows: HPAF-II 24hr Apoptosis Induction qHTS against the NCATS CANVASS Library (AID 1347356). In a few lines:
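Caspase-Glo 3/7 luminescence, read after 15 min room-temperature development, measures apoptosis in HPAF-II cells treated 24 h at 37 degrees C with an 11-point concentration series; 500 cells/well; doxorubicin control.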

Assay [2] can be described thus: HEK293 18hr Apoptosis Induction qHTS against the NCATS CANVASS Library (AID 1347357). In a few lines:
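HEK293 cells (500/well, DMEM + 10% FBS) treated with an 11-point series for 18 h at 37 degrees C. Caspase-3/7 activity read by Caspase-Glo luminescence after 15 min at room temperature.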

Assay [3] is described as follows: HEK293 24hr Apoptosis Induction qHTS against the NCATS CANVASS Library (AID 1347359). In a few lines: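 HEK293 cells (500/well, DMEM + 10% FBS) were exposed to compounds in an 11-point series for 24 hours at 37 degrees C, then caspase-3/7 activity was read by Caspase-Glo DEVD luciferase luminescence after 15 min.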
The nature of assay [4]: HPAF-II 18hr Apoptosis Induction qHTS against the NCATS CANVASS Library (AID 1347360). In a few lines: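 HPAF-II cells at 500/well were exposed for 18 h at 37 C to an 11-point compound series. Caspase-3/7 activity was read by Caspase-Glo luminescence after 15 min at RT.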
For assay [5], the system named is NAD(P)H diaphorase (Clostridium kluyveri). Nature of the assay: Diaphorse counterscreen qHTS: Assay Interference Panel against the NCATS CANVASS Library (AID 1347362). Also: potency is read from the fitted curve at half-maximal effect. In a few lines:
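Clostridium kluyveri diaphorase in PBS with 0.01% Tween-20 was preincubated 15 min at room temperature in the dark with compounds (11-point series). Resorufin fluorescence (ex 525/20, em 598/25) was read 5 min after adding resazurin/NADH.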

In assay [6] the target is Luciferin 4-monooxygenase (Photinus pyralis) (UniProt P08659). Nature of the assay: Firefly luciferase counterscreen qHTS: Assay Interference Panel against the NCATS CANVASS Library (AID 1347363). Also: series mostly up to about 57 µM. The procedure, abridged:
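Purified P. pyralis luciferase was added to compounds (11-point series) preincubated 15 min at room temperature with substrate containing 0.013 mM D-luciferin and 0.013 mM ATP; luminescence was read after 5 min.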

The nature of assay [7]: KB-3-1 Cancer Cell Toxicity qHTS against the NCATS CANVASS Library (AID 1347366). Also: nearly all actives have a fitted effect of over 75% in size. The procedure, abridged: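 KB-3-1 cells (500/well) in DMEM with 10% FBS were exposed to compounds for 72 h at 37C. Viability was read by CellTiter-Glo luminescence.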
Assay [8] in a line: qHTS for ATAD5 Agonist screened against the NCATS CANVASS Library (AID 1347367).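 Also: luciferase reporter driven by ATAD5 which rises upon DNA damage.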 In a few lines: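 Luciferase reporter under ATAD5 control, stably integrated in HEK293T cells (2000/well). Compounds (11 points) incubated 16 h at 37C; viability read first by CellTiter-Fluor, then luminescence reporting ATAD5 activation. MMS positive control.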
Assay [9] can be described thus: G06 Cancer Cell Toxicity qHTS against the NCATS CANVASS Library (AID 1347368). Also: nearly all actives have a fitted effect of over 60% in size. Also: potency is read from the fitted curve at half-maximal effect. In a few lines: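 Viability measured by CellTiterGlo ATP luminescence after 72 hr at 37C, 5% CO2. Canine G06 glioma cells plated at 500/well. Compounds tested as 11-point qHTS titrations.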
A short description of assay [10]: MCF7 Cancer Cell Toxicity qHTS against the NCATS CANVASS Library (AID 1347369). The procedure, abridged: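 MCF7 cells (500/well) were exposed 72 h at 37 °C to compounds in an 11-point series. Viability was read as ATP content by CellTiterGlo luminescence.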
Assay [11] in a line: qHTS for ATAD5 Antagonist screened against the NCATS CANVASS Library (AID 1347370).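 Also: HEK293T cells carrying an ATAD5 luciferase reporter co-treated with 10 µM 5-fluorouridine; series mostly up to about 46 µM; nearly all actives have a fitted effect of over 65% in size.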 In a few lines:
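Compounds (11-point) co-dosed with 10 µM 5-FUrd for 16 h at 37 °C onto HEK293T-ATAD5 luciferase reporter cells. Viability measured by CellTiter-Fluor fluorescence, then ATAD5 reporter signal by luminescence.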

Assay [12] in a line: J3T Cancer Cell Toxicity qHTS against the NCATS CANVASS Library (AID 1347371). The procedure, abridged: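 Cytotoxicity read as CellTiterGlo ATP luminescence after 72 h incubation (37C, 5% CO2) of J3T canine glioma cells (500/well) with an 11-point compound series.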
Assay [13] concerns the target Nuclear receptor subfamily 1 group I member 3 (Homo sapiens) (UniProt Q14994). Nature of the assay: qHTS for Constitutive Androstane Receptor (CAR) Antagonist screened against the NCATS CANVASS Library (AID 1347372).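 Also: cells stimulated with 50 nM CITCO agonist so inhibition reflects antagonism; luciferase from CYP2B6 promoter reporter driven by hCAR in HepG2 cells; series mostly up to about 46 µM.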 In a few lines:
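Cells were seeded and left 4hr to attach, then received compound at 11 concentrations and 50 nM CITCO. Following 24hr incubation, fluorescence viability and luciferase luminescence were read sequentially.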

For assay [14] the target is unchanged. Nature of the assay: qHTS for Constitutive Androstane Receptor (CAR) Agonist screened against the NCATS CANVASS Library (AID 1347373).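 Also: every well also contained 1.5 µM PK11195 alongside the test compound.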 The procedure, abridged: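 Agonist mode with 1.5uM PK11195 present: compounds for 24hr on HepG2-hCAR-CYP2B6 cells. CellTiter-Fluor fluorescence (ex 405, em 540 nm) gives viability; ONE-Glo luminescence reports CAR activation.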

Assay [15] is described as follows: 10-beta competent E. coli microbial cell viability qHTS against the NCATS CANVASS Library (AID 1347376). Also: series mostly up to about 46 µM. The procedure, abridged:
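Read-out: BacTiter-Glo ATP luminescence, taken 20 min after reagent addition. Beforehand, 10-beta competent E. coli at 0.2 OD had been incubated overnight at 37C with compounds at 11 concentrations.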

A short description of assay [16]: qHTS for H2AX Agonists against the NCATS CANVASS Library (AID 1347378). The procedure, abridged: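 CHO-K1 cells (1000/well, overnight at 37C) exposed to compounds at several concentrations for 3 hr at 37C, 0.76% DMSO final. Lysates read by TR-FRET (phospho-H2AX S139 Eu-cryptate antibody / H2AX-d2 antibody) after 24 hr at room temperature; 665/615 nm ratio.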
Assay [17] is described as follows: qHTS for Inflammasome Signaling Inhibitors: IL-1-beta AlphaLISA screen against the NCATS CANVASS Library (AID 1347379).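 Also: human THP-1 cells primed with LPS then triggered with ATP.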 In a few lines: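 Secreted IL-1B from human THP-1 cells quantified by AlphaLISA 16 hr after compound addition (final up to 57.5 uM). A 1 hr compound pretreatment preceded inflammasome activation with 250 ng/mL LPS plus 1.25 mM ATP (final).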

Assay [18] in a line: Inflammasome Signaling qHTS Counterscreen: IL-1-beta AlphaLISA counterscreen against the NCATS CANVASS Library (AID 1347381).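 Also: cell-free check with purified IL-1β in medium and no THP-1 cells; series mostly up to about 57 µM.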 The procedure, abridged: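 Purified IL-1-beta (4 pg/well) + compound, 11-pt conc. series; acceptor beads 6 ug/mL + biotin-Ab 0.6 nM final, 1 h RT; SA-donor 24 ug/ml final, 30 min dark RT; read ex 680/em 615.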
Assay [19] in a line: Cytotoxicity qHTS for assessment of Hepg2 cells membrane integrity screened against the NCATS CANVASS Library (AID 1347387). In a few lines:
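Membrane damage quantified as fluorescent LDH-release signal (ex 560, em 590 nm) in HepG2 cells treated 5 hr at 37C. qHTS format, 11 concentrations spanning 0.59 nM - 46 uM final, cells plated at 2000 per well the night before.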

Assay [20] is described as follows: Viability qHTS for inhibitors of the SERCaMP assay screened against the NCATS CANVASS Library (AID 1347400). Also: nearly all actives have a fitted effect of over 70% in size. Also: potency is read from the fitted curve at half-maximal effect. In a few lines:
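CellTiter-Glo luminescence measured cytotoxicity after 48 h at 37C of compound treatment (11-point series). Cells were SH-SY5Y-GLuc SERCaMP MJH297 derivatives, seeded at 1000 per well 4 h beforehand.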

Chain of Nuclear receptor subfamily 1 group I member 3 (Homo sapiens) (Q14994 whole entry, looked up): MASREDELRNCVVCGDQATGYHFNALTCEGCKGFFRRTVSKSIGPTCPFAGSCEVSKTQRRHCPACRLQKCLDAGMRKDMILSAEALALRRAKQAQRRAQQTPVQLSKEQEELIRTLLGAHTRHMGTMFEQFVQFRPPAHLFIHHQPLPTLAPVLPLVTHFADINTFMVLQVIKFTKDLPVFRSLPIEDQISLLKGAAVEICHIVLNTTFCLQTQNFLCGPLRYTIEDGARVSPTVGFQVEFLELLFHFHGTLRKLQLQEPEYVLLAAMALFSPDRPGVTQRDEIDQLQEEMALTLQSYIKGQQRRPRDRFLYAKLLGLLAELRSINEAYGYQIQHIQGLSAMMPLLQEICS
Chain of Luciferin 4-monooxygenase (Photinus pyralis) (P08659 whole entry, looked up): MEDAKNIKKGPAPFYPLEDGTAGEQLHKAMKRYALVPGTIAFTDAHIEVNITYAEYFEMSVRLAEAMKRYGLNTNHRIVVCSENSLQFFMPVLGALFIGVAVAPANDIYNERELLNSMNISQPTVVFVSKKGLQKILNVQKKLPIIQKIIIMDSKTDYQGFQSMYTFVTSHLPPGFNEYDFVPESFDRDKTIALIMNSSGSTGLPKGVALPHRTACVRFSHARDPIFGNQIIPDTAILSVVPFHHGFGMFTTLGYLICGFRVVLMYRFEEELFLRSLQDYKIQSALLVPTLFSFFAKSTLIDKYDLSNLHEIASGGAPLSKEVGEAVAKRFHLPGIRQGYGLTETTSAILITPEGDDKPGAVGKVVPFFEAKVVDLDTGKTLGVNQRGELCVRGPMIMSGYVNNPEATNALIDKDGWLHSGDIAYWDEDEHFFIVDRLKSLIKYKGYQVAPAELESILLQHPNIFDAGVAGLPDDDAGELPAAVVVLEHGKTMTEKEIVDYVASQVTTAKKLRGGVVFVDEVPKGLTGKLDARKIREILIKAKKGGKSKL

In the case of `COC12OC1(C13OC1(OC)C(=O)c1cc4cc(C)oc(=O)c4c(O)c1C3O)C(O)c1c(cc3cc(C)oc(=O)c3c1O)C2=O` (stereo unspecified), the compound was called inactive in assay [1], in [15], in assay [18] and in [19]. The Potency result in assay [2], in assay [3], in [4], in [5], in assay [6] and in assay [7] was “inactive” in each case. For the same compound, the Potency entry in [8], in assay [9], in assay [10], in [11], in assay [12] and in assay [13] was “inactive” throughout. Moreover, the Potency entry in assay [14], in [16], in [17] and in assay [20] was “inactive” each time.
As to `C[C@H]1C=C[C@H]2CCCC[C@@H]2[C@H]1C(=O)[C@H]1CC2=C(C(=O)O)CCN2C1=O`, the compound was called inactive in assay [1], in assay [15], in assay [18] and in assay [19]. For the same compound, the Potency entry in assay [2], in assay [3], in assay [4], in assay [5], in assay [6] and in assay [7] was “inactive” each time. Also, the Potency entry in assay [8], in [10], in [11], in assay [12], in assay [13] and in assay [14] was “inactive” each time. Also, the Potency entry in [16] and in assay [17] was “inactive” in each case.
For `CCC(=O)N[C@@H](C[C@H](C)C(Cl)(Cl)Cl)C(=O)N1C(=O)C=C(OC)[C@@H]1CC(C)C`, the result in assay [1], in assay [15], in assay [18] and in [19] was inactive. For the same compound, the Potency entry in [2], in assay [3], in [4], in [5], in assay [6] and in assay [7] was “inactive” in each case. Besides, the Potency result in [8], in [11], in assay [12], in [14], in [16] and in assay [17] was “inactive” each time. The Potency result in [20] is “inactive”.
On to `C[n+]1cc2cc(C(N)=O)[nH]c3c(=N)c(Cl)c(N)c1c23`, for which the outcome in [1], in [15], in assay [18] and in assay [19] was inactive. In addition, the Potency entry in assay [2], in [3], in [4], in assay [6], in [7] and in assay [8] was “inactive” throughout. Further, the Potency entry in assay [10], in assay [11], in [12], in assay [13], in assay [14] and in assay [17] was “inactive” in each case. The figures for the Potency in [5], in assay [9] and in [20] were 15.3 µM (active), 5.26 µM (active) and 42.8 µM (active), respectively.
For `O=c1cc(-c2ccc(O)c(O)c2)oc2cc(O[C@@H]3O[C@H](CO)[C@@H](O)[C@H](O)[C@H]3O)cc(O)c12`, the outcome in assay [1], in assay [15], in assay [18] and in [19] was inactive. In addition, the Potency result in assay [2], in [3], in assay [4], in assay [6], in [8] and in [10] was “inactive” in each case. The Potency result in assay [11], in assay [12], in assay [13], in assay [14], in assay [16] and in assay [17] was “inactive” each time. For the same compound, the Potency entry in [20] is “inactive”.
